# Measured values as given in PMC7862700, “An all-to-all approach to the identification of sequence-specific readers for epigenetic DNA modifications on cytosine”.
# Key:
# Test in all cases: DAPPL (digital affinity profiling via proximity ligation, sequencing); 10 mM Tris-HCl pH 7.5, 50 mM NaCl, 1 mM DTT, 4% glycerol, room temperature, 30 min; GST-TFs on glutathione beads, 16-mer random dsDNA library, 0.1% formaldehyde crosslink after washing; high values mean tight binding
# Settings in all cases: protein: recombinant; tags: N-terminal GST; dsDNA, one strand shown
# [1] = target: T1, ELK1 (Homo sapiens, UniProt P19419 1-428)
# T1 sequence: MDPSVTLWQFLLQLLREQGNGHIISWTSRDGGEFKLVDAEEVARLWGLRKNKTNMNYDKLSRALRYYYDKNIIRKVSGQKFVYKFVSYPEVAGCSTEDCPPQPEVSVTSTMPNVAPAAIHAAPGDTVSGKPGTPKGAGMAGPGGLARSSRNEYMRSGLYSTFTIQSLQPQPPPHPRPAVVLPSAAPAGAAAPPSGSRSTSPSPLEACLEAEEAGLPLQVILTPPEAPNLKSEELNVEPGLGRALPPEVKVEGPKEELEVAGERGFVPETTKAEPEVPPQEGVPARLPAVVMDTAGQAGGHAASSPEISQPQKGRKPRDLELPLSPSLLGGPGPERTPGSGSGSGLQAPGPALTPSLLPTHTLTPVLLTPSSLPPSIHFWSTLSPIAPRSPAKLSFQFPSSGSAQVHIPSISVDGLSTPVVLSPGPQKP
# Summary of the method: (§1)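 Pools were built from human transcription factors expressed in yeast as GST fusions, captured on glutathione beads and DNA-barcoded, along with a tag-only sample. Incubation with 200 nmole of a 16-mer random double-stranded DNA library lasted 30 min at room temperature in Tris/NaCl/DTT/glycerol buffer, and was followed by washing, 0.1% formaldehyde crosslinking, proximity ligation, PCR amplification and Illumina NextSeq500 sequencing. Binding signal is the quotient of each hexamer's read frequency for a factor and its frequency for the tag-only sample.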
# [2] = target: T2, GABPA (Homo sapiens, UniProt Q06546 1-454)
# T2 sequence: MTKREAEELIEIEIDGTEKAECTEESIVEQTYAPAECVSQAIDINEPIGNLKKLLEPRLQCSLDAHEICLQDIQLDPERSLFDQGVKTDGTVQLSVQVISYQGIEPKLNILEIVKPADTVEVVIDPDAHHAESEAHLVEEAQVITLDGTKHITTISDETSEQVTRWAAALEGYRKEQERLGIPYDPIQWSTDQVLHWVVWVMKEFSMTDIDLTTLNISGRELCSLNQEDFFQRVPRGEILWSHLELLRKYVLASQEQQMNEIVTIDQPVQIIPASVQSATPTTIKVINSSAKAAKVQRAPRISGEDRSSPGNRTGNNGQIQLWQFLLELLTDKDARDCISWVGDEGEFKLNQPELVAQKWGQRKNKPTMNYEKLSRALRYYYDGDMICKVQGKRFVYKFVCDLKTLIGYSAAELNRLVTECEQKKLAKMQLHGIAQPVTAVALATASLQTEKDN
# Summary of the method: as §1
# [3] = target: T3, ERG (Homo sapiens, UniProt P11308 1-479)
# T3 sequence: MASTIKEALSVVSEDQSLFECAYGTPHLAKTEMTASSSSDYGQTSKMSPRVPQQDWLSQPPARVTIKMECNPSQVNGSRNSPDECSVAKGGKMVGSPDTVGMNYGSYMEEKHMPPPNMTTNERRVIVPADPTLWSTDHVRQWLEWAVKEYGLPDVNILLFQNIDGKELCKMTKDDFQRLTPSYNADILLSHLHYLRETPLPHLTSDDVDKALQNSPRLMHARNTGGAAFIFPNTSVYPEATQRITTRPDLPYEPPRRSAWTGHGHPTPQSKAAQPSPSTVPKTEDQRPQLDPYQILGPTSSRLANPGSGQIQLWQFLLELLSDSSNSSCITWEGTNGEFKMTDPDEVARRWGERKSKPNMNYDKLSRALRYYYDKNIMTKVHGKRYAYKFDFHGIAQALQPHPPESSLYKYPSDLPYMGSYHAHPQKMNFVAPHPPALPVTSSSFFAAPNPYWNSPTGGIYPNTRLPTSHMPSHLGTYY
# Summary of the method: as §1
# [4] = target: T4, EHF (Homo sapiens, UniProt Q9NZC4 1-300)
# T4 sequence: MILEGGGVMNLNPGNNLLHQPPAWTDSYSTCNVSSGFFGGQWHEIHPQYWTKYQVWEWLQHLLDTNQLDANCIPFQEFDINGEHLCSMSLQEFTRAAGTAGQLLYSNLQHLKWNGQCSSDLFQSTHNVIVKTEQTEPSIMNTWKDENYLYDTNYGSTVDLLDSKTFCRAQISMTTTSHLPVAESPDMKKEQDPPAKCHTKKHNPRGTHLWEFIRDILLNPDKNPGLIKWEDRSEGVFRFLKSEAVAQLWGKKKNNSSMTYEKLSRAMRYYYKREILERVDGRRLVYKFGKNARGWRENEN
# Summary of the method: as §1
# [5] = target: SPI1 (Homo sapiens, UniProt P17947 1-270)
# Summary of the method: as §1
# [6] = target: SPIB (Homo sapiens, UniProt Q01892 1-262)
# Chain of SPIB (Q01892 whole entry): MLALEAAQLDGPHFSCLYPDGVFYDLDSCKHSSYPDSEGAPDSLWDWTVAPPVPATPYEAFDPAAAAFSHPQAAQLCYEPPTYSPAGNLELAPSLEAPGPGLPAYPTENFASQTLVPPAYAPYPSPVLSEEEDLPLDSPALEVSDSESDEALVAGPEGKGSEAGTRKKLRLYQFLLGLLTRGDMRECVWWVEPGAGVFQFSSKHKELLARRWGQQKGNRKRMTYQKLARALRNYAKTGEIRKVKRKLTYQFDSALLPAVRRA
# Summary of the method: as §1
# [7] = target: ETV5 (Homo sapiens, UniProt P41161 1-510)
# Chain of ETV5 (P41161 whole entry): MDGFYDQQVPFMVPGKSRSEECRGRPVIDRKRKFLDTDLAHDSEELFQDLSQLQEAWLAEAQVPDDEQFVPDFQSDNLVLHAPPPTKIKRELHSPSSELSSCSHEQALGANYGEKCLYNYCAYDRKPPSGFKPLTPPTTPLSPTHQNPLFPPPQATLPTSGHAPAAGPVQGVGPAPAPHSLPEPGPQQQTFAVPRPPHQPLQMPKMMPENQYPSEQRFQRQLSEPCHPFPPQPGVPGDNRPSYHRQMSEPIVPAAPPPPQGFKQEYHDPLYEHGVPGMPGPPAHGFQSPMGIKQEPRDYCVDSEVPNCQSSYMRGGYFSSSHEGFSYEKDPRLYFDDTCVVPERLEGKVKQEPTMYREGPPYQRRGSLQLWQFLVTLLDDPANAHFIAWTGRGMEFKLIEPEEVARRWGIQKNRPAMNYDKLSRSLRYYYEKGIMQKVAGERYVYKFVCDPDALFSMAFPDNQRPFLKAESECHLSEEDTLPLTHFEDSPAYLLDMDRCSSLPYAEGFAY
# Summary of the method: as §1
# [8] = target: T5, ELF3 (Homo sapiens, UniProt P78545 1-371)
# T5 sequence: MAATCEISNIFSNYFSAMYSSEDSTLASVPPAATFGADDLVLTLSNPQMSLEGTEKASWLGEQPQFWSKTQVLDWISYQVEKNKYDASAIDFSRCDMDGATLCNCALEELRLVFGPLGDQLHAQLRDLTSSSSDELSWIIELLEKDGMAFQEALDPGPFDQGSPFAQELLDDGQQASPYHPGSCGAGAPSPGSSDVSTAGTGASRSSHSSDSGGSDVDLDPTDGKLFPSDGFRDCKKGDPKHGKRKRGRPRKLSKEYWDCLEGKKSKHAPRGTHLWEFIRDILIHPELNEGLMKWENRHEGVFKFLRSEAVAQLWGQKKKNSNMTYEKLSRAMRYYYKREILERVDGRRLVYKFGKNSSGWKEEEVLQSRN
# Summary of the method: as §1
# [9] = target: T6, ERF (Homo sapiens, UniProt P50548 1-548)
# T6 sequence: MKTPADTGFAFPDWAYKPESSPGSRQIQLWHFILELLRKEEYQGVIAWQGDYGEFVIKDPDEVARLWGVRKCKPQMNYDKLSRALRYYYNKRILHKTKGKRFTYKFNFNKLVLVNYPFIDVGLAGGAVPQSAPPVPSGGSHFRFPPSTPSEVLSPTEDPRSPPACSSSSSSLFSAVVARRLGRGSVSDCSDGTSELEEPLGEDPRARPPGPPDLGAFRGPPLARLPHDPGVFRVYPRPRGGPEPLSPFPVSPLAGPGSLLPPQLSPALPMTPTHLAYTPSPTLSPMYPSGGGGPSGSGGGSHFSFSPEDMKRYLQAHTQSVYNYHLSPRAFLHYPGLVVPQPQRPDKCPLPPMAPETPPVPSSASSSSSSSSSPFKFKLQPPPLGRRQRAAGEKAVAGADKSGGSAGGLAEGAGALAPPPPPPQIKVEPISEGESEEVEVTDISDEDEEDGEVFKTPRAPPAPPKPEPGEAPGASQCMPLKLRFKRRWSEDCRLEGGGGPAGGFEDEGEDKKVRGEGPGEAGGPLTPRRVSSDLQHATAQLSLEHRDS
# Summary of the method: as §1
# [10] = target: T7, ETV3L (Homo sapiens, UniProt Q6ZN32 1-361)
# T7 sequence: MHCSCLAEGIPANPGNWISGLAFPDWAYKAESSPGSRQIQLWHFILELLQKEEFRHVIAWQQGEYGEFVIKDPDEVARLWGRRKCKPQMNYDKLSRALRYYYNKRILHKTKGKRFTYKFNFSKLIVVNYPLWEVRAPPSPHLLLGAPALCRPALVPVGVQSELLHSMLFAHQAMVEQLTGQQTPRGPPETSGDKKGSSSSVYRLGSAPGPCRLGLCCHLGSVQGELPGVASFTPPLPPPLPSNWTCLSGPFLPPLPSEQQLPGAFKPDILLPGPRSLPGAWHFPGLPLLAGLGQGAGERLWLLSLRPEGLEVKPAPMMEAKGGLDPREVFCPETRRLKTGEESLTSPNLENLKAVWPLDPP
# Summary of the method: as §1
# [11] = target: T8, SPDEF (Homo sapiens, UniProt O95238 1-335)
# T8 sequence: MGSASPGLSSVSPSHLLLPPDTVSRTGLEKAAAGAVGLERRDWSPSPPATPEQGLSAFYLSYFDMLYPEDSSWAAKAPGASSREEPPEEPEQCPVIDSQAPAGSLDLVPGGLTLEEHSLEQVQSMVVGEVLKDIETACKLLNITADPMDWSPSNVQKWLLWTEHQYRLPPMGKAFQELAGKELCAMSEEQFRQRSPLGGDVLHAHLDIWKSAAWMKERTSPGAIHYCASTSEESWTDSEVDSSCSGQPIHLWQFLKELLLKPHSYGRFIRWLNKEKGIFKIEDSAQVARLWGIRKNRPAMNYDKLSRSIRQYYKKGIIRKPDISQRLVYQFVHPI
# Summary of the method: as §1
# [12] = target: T9, ETV7 (Homo sapiens, UniProt Q9Y603 1-341)
# T9 sequence: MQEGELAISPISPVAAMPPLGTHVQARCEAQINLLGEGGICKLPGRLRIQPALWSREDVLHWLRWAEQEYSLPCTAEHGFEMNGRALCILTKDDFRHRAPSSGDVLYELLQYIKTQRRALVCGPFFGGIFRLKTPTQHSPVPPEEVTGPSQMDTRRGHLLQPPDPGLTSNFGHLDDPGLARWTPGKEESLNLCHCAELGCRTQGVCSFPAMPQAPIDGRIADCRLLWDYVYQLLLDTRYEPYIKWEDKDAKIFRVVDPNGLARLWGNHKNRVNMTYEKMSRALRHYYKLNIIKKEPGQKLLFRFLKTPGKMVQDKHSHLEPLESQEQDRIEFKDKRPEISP
# Summary of the method: as §1
# [13] = target: T10, ETV3 (Homo sapiens, UniProt P41162-2 1-143)
# T10 sequence: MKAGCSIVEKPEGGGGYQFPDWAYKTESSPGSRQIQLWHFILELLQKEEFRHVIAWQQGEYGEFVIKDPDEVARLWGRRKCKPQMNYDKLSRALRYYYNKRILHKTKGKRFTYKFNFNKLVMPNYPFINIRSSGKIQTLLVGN
# Summary of the method: as §1
# [14] = target: ETV6 (Homo sapiens, UniProt P41212 1-452)
# Chain of ETV6 (P41212 whole entry): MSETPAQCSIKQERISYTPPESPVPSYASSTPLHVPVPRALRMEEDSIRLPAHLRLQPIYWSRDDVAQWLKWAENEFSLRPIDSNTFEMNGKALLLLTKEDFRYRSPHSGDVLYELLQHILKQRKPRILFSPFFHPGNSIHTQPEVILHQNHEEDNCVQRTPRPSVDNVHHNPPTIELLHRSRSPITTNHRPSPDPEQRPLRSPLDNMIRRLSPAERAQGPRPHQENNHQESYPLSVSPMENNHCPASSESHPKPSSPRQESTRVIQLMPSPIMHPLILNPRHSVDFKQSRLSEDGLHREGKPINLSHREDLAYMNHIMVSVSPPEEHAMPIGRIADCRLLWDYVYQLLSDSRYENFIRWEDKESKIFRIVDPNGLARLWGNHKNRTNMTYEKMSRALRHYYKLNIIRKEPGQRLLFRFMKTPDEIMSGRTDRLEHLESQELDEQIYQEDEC
# Summary of the method: as §1
sequence,measurement,setting,value
GGGAAA,binding signal,[1],"1.05 fold enrichment (6-mer frequency, TF over GST control)"
same,binding signal,[2],"1.02 fold enrichment (6-mer frequency, TF over GST control)"
same,binding signal,[3],"1.03 fold enrichment (6-mer frequency, TF over GST control)"
same,binding signal,[4],"1.07 fold enrichment (6-mer frequency, TF over GST control)"
same,binding signal,[5],"1.05 fold enrichment (6-mer frequency, TF over GST control)"
same,binding signal,[6],"1.1 fold enrichment (6-mer frequency, TF over GST control)"
same,binding signal,[7],"1.05 fold enrichment (6-mer frequency, TF over GST control)"
same,binding signal,[8],"1.03 fold enrichment (6-mer frequency, TF over GST control)"
same,binding signal,[9],"1.02 fold enrichment (6-mer frequency, TF over GST control)"
same,binding signal,[10],"1.05 fold enrichment (6-mer frequency, TF over GST control)"
same,binding signal,[11],"1.01 fold enrichment (6-mer frequency, TF over GST control)"
same,binding signal,[12],"1.12 fold enrichment (6-mer frequency, TF over GST control)"
same,binding signal,[13],"1.03 fold enrichment (6-mer frequency, TF over GST control)"
same,binding signal,[14],"1.22 fold enrichment (6-mer frequency, TF over GST control)"
